Reference: PubChem BioAssay (NCI)
About 83,000 compounds went through this panel and 20% of them were active in at least one assay; those are over-represented in the sample as a whole.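 For each line, cells grew in 96-well plates with the test compound present at a single concentration for 48 hours.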 Activity calls are given as the source filed them. The calls were made as follows: active = growth percent below 10; inactive = the rest.

Legend:
Test in all cases: NCI-60 one-dose screen, 48 h (100 = growth as untreated, 0 = no growth, -100 = all killed)
Settings in all cases: 10 µM unless noted
SR leukemia = system: SR leukemia
RPMI-8226 leukemia = system: RPMI-8226 leukemia
OVCAR-8 ovarian = system: OVCAR-8 ovarian
OVCAR-5 ovarian = system: OVCAR-5 ovarian
OVCAR-4 ovarian = system: OVCAR-4 ovarian
SK-OV-3 ovarian = system: SK-OV-3 ovarian
OVCAR-3 ovarian = system: OVCAR-3 ovarian
HS 578T breast = system: HS 578T breast
NCI/ADR-RES ovarian = system: NCI/ADR-RES ovarian
IGROV1 ovarian = system: IGROV1 ovarian

Measured: growth

CC(C)c1ccc(NC(=O)Nc2ccc(NC(=O)CCCC(=O)NOCc3ccccc3)cc2)cc1
inactive: SR leukemia 73.4% | RPMI-8226 leukemia 91.1% | OVCAR-8 ovarian 96.7% | OVCAR-5 ovarian 89.2% | OVCAR-4 ovarian 89.2% | SK-OV-3 ovarian 97.4% | OVCAR-3 ovarian 94% | HS 578T breast 85.7% | NCI/ADR-RES ovarian 99.1%

Cc1cc(N)c2cc(NC(=O)/C=C\c3ccccc3Cl)ccc2n1
active: SR leukemia 7.11% | RPMI-8226 leukemia -70.9% | OVCAR-8 ovarian -41.9% | OVCAR-5 ovarian -95.4% | OVCAR-4 ovarian -64.1% | SK-OV-3 ovarian -96.4% | IGROV1 ovarian -67.5% | HS 578T breast -72.3%
inactive: NCI/ADR-RES ovarian 48.9%

COc1ccc(/C(C)=C(/c2ccc(OCCCN(C)C)cc2)c2ccc(OC(=O)Cc3ccccc3)cc2)cc1
active: SR leukemia -0.597%
inactive: RPMI-8226 leukemia 48.1% | OVCAR-8 ovarian 87.6% | OVCAR-5 ovarian 85.2% | OVCAR-4 ovarian 87.9% | SK-OV-3 ovarian 73.4% | OVCAR-3 ovarian 81.2% | HS 578T breast 56.5% | NCI/ADR-RES ovarian 85.1%

O=C1Nc2ccccc2/C1=C\c1nc(-c2ccccc2F)n2ccccc12
inactive: SR leukemia 49.6% | RPMI-8226 leukemia 44.6% | OVCAR-5 ovarian 47.8% | HS 578T breast 12%
active: OVCAR-8 ovarian 5.14% | OVCAR-4 ovarian -34.4% | SK-OV-3 ovarian -0.955% | OVCAR-3 ovarian 6.22% | NCI/ADR-RES ovarian 9.77%

Oc1c(Cl)cc(Cl)c2ccc(Cn3cc(-c4cc(C(F)(F)F)cc(C(F)(F)F)c4)nn3)nc12
active: SR leukemia -14% | RPMI-8226 leukemia 3.44%
inactive: OVCAR-8 ovarian 53.6% | OVCAR-5 ovarian 95.6% | OVCAR-4 ovarian 48.6% | SK-OV-3 ovarian 115% | IGROV1 ovarian 82.3% | HS 578T breast 94.9% | NCI/ADR-RES ovarian 97.8%

CC(=O)N(N=Nc1ccccc1)c1cccc2ccccc12
inactive: SR leukemia 74.1% | RPMI-8226 leukemia 102% | OVCAR-8 ovarian 84.1% | OVCAR-5 ovarian 75.8% | OVCAR-4 ovarian 94.5% | SK-OV-3 ovarian 82.7% | OVCAR-3 ovarian 125% | HS 578T breast 101% | NCI/ADR-RES ovarian 78.5%

CCNc1cc(-c2cccc(OC(F)(F)F)c2)nc2ccc(N3CCCC3)cc12
active: SR leukemia 6.47% | RPMI-8226 leukemia -2.09% | OVCAR-8 ovarian 5.54% | OVCAR-3 ovarian -18% | NCI/ADR-RES ovarian 0.328%
inactive: OVCAR-5 ovarian 27.9% | OVCAR-4 ovarian 14.5% | SK-OV-3 ovarian 17.7% | HS 578T breast 70.5%

O=C1CC(N2C(=O)/C(=C/C(Cl)=C\c3ccc([N+](=O)[O-])cc3)SC2=S)C(=O)N1c1ccc(Cl)cc1 (configuration not stated)
active: SR leukemia 4.86% | RPMI-8226 leukemia -1.96% | OVCAR-4 ovarian 9.19% | NCI/ADR-RES ovarian 8.17%
inactive: OVCAR-8 ovarian 15.7% | OVCAR-5 ovarian 40.6% | SK-OV-3 ovarian 99.2% | IGROV1 ovarian 10.2% | HS 578T breast 21.7%

O=C1Nc2ccccc2[C@]12CC(c1ccccc1)=NN2
inactive: SR leukemia 21.6% | RPMI-8226 leukemia 39% | OVCAR-8 ovarian 65.8% | OVCAR-5 ovarian 61.7% | OVCAR-4 ovarian 84.5% | SK-OV-3 ovarian 57.1% | OVCAR-3 ovarian 27.7% | HS 578T breast 58.4% | NCI/ADR-RES ovarian 44.9%

O=[N+]([O-])c1ccc(S(=O)(=O)N2CCN(C3=NS(=O)(=O)c4ccccc4N3c3ccccc3)CC2)cc1
inactive: SR leukemia 40.5% | RPMI-8226 leukemia 58.7% | OVCAR-8 ovarian 93.1% | OVCAR-5 ovarian 95% | OVCAR-4 ovarian 99.8% | SK-OV-3 ovarian 102% | IGROV1 ovarian 97% | HS 578T breast 109% | NCI/ADR-RES ovarian 92.9%

CCC(=C(c1ccc(OCCN2CCCC2)cc1)c1ccc(OCCN2CCCC2)cc1)c1ccc(Cl)cc1
inactive: OVCAR-5 ovarian 19.5% | SK-OV-3 ovarian 84.8% | NCI/ADR-RES ovarian 10.5%
active: SR leukemia -40.5% | RPMI-8226 leukemia -44.1% | OVCAR-8 ovarian -7.08% | OVCAR-4 ovarian -43.4% | OVCAR-3 ovarian -57.6% | HS 578T breast -47.4%

CC1(C)CC[C@]2(c3nnc(-c4ccncc4)o3)CC[C@H]3C(=CC[C@H]4[C@@]3(C)CC[C@H]3C(C)(C)C(=O)CC[C@]43C)[C@@H]2C1
inactive: SR leukemia 17% | RPMI-8226 leukemia 19.2% | OVCAR-8 ovarian 86.9% | OVCAR-5 ovarian 96.1% | SK-OV-3 ovarian 82.9% | IGROV1 ovarian 71.9% | OVCAR-3 ovarian 45% | HS 578T breast 82.4% | NCI/ADR-RES ovarian 82%

COC(=O)/C(CCC=C(C)C)=C1\[C@@H](OC(C)=O)C[C@@]2(C)[C@H]1C[C@@H](O)[C@H]1[C@@]3(C)CC[C@H](NCCN)[C@@H](C)[C@@H]3CC[C@@]12C
active: SR leukemia -17.8%
inactive: RPMI-8226 leukemia 70% | OVCAR-8 ovarian 86.3% | OVCAR-5 ovarian 104% | SK-OV-3 ovarian 93.6% | IGROV1 ovarian 86.6% | OVCAR-3 ovarian 83.8% | HS 578T breast 77.9% | NCI/ADR-RES ovarian 93.4%

Cc1cccc(N2CCN(CC(O)COc3ccc(Cl)cc3)CC2)c1 (configuration not stated)
active: SK-OV-3 ovarian -100%
inactive: SR leukemia 79.7% | RPMI-8226 leukemia 77.6% | OVCAR-8 ovarian 98.8% | OVCAR-5 ovarian 116% | IGROV1 ovarian 92.7% | OVCAR-3 ovarian 111% | HS 578T breast 115% | NCI/ADR-RES ovarian 105%

COc1ccc(-c2cc(-c3ccc(Cl)cc3)c(C#N)c(=O)n2CCCCC(=O)Nc2ccccc2N)cc1
inactive: SR leukemia 15.5% | OVCAR-8 ovarian 42.8% | OVCAR-5 ovarian 58.6% | SK-OV-3 ovarian 78% | IGROV1 ovarian 47.4% | HS 578T breast 75.7% | NCI/ADR-RES ovarian 37.3%
active: RPMI-8226 leukemia 0.147%

O=C(CSc1nc2ccc([N+](=O)[O-])cc2[nH]1)Nc1ccc(F)cc1
inactive: SR leukemia 33.7% | RPMI-8226 leukemia 24.1% | OVCAR-8 ovarian 67.3% | OVCAR-5 ovarian 91.8% | SK-OV-3 ovarian 63.1% | IGROV1 ovarian 68.4% | OVCAR-3 ovarian 47.8% | HS 578T breast 74% | NCI/ADR-RES ovarian 59%

Cc1cc(Cl)ccc1Nc1nc(C(F)(F)F)ccc1C(=O)N/N=C/c1ccc([N+](=O)[O-])cc1
inactive: HS 578T breast 97.3%
active: SR leukemia -1.84% | RPMI-8226 leukemia -72.6% | OVCAR-8 ovarian 9.08% | OVCAR-5 ovarian -18.6% | SK-OV-3 ovarian -14.9% | IGROV1 ovarian -35.1% | OVCAR-3 ovarian -18.1% | NCI/ADR-RES ovarian -32.8%

COc1cc2oc(-c3cccc(NC(=O)c4cccc(Br)c4)c3)cc(=O)c2c(OC)c1OC
inactive: SR leukemia 43.2% | RPMI-8226 leukemia 25.5% | OVCAR-8 ovarian 34.8% | OVCAR-5 ovarian 87.7% | OVCAR-4 ovarian 58.7% | SK-OV-3 ovarian 92.5% | OVCAR-3 ovarian 66.5% | HS 578T breast 47.1% | NCI/ADR-RES ovarian 53.1%

O=C(Cn1c(-c2ccc([N+](=O)[O-])cc2)nc2ccccc21)NNC(=O)c1cccnc1
inactive: SR leukemia 75.9% | RPMI-8226 leukemia 77.6% | OVCAR-8 ovarian 85.1% | OVCAR-5 ovarian 101% | SK-OV-3 ovarian 102% | IGROV1 ovarian 63.3% | OVCAR-3 ovarian 97.3% | HS 578T breast 101% | NCI/ADR-RES ovarian 87.9%

COC(C(=O)[C@@H](O)[C@@H](C)O)[C@@H]1Cc2cc3cc(O[C@H]4C[C@@H](O[C@H]5C[C@@H](O)[C@H](O)C(C)O5)[C@H](O)C(C)O4)cc(O)c3c(O)c2C(=O)[C@H]1O[C@H]1C[C@@H](O[C@H]2C[C@@H](O[C@H]3C[C@@H](OC)[C@H](O)C(C)O3)[C@@H](O)C(C)O2)[C@H](O)C(C)O1 (some centres not stated)
inactive: SR leukemia 33.9% | RPMI-8226 leukemia 50% | OVCAR-8 ovarian 42.4% | OVCAR-5 ovarian 54.3% | SK-OV-3 ovarian 32.3% | IGROV1 ovarian 32.4% | OVCAR-3 ovarian 61% | HS 578T breast 46.2% | NCI/ADR-RES ovarian 97.5%

COc1cc(C(=O)n2nc(N3CCN(C)CC3)c3cc(N)ccc32)cc(OC)c1OC
active: OVCAR-3 ovarian 4.26%
inactive: SR leukemia 13.3% | RPMI-8226 leukemia 33.3% | OVCAR-8 ovarian 30.3% | OVCAR-5 ovarian 50.4% | SK-OV-3 ovarian 28.1% | IGROV1 ovarian 32.5% | HS 578T breast 44.5%

N#C/C(=C\c1ccc2ccccc2c1)c1cc2ccccc2[nH]1
active: OVCAR-3 ovarian 7.91%
inactive: SR leukemia 23.5% | RPMI-8226 leukemia 32.4% | OVCAR-8 ovarian 46.5% | OVCAR-5 ovarian 61.2% | OVCAR-4 ovarian 88.3% | SK-OV-3 ovarian 64% | HS 578T breast 25.8% | NCI/ADR-RES ovarian 12.4%

O=C(Nc1cc(Cl)ccc1O)c1ccc(Nc2ccnc(C(F)(F)F)c2)cc1
inactive: SR leukemia 23.7% | OVCAR-8 ovarian 51.8% | OVCAR-5 ovarian 86.4% | SK-OV-3 ovarian 64.1% | IGROV1 ovarian 36% | OVCAR-3 ovarian 14.3% | HS 578T breast 49.9% | NCI/ADR-RES ovarian 35.1%
active: RPMI-8226 leukemia -6.66%

COCCn1cc(-c2nc(-c3cc4cccnc4n3CCOC)cs2)c2cc(OC)ccc21
inactive: SR leukemia 36.3% | RPMI-8226 leukemia 60.3% | OVCAR-8 ovarian 61.1% | OVCAR-5 ovarian 23.6% | SK-OV-3 ovarian 73.4% | IGROV1 ovarian 30.8% | HS 578T breast 58% | NCI/ADR-RES ovarian 58.3%
active: OVCAR-3 ovarian 4.62%

O=S(=O)(NCCNc1cc(-c2c(-c3cccc(O)c3)nc3sccn23)ccn1)c1ccc(C(F)(F)F)cc1
inactive: SR leukemia 19.6% | RPMI-8226 leukemia 30.3% | OVCAR-8 ovarian 28.4% | OVCAR-5 ovarian 93.5% | SK-OV-3 ovarian 45.4% | IGROV1 ovarian 36.4% | OVCAR-3 ovarian 37.1% | HS 578T breast 42.8% | NCI/ADR-RES ovarian 58%

O=C(CN1C(=O)CCC1=O)Nc1ncc(Cc2ccc(F)cc2)s1
inactive: SR leukemia 99.9% | RPMI-8226 leukemia 105% | OVCAR-8 ovarian 107% | OVCAR-5 ovarian 97.3% | SK-OV-3 ovarian 110% | IGROV1 ovarian 101% | HS 578T breast 101%

Cc1nc2sc(C(=O)Nc3ccccc3)c(N)c2cc1C(=O)c1ccccc1
active: SR leukemia 8.32% | SK-OV-3 ovarian 4.72%
inactive: RPMI-8226 leukemia 38% | OVCAR-8 ovarian 56% | OVCAR-5 ovarian 59% | OVCAR-4 ovarian 63% | OVCAR-3 ovarian 29.2% | HS 578T breast 13% | NCI/ADR-RES ovarian 37.8%

O=C(Nc1cccc([N+](=O)[O-])c1)c1cc2ccccc2cc1O
active: RPMI-8226 leukemia -55.3% | OVCAR-8 ovarian 9.47% | SK-OV-3 ovarian -82% | IGROV1 ovarian -2.54% | OVCAR-3 ovarian -9.94% | HS 578T breast 6.07% | NCI/ADR-RES ovarian -10.6%
inactive: SR leukemia 48.6% | OVCAR-5 ovarian 10.8%

Cc1ccc(-c2csc(NC(=O)CN3CCN(c4cc5c(cc4F)c(=O)c(C(=O)O)cn5C4CC4)CC3)n2)cc1
active: SR leukemia -0.152% | RPMI-8226 leukemia 6.21% | SK-OV-3 ovarian -7.14% | NCI/ADR-RES ovarian 4.91%
inactive: OVCAR-8 ovarian 10.6% | OVCAR-5 ovarian 21.1% | OVCAR-4 ovarian 20.8% | OVCAR-3 ovarian 14.8% | HS 578T breast 47.8%
